Laboratory results taken from PubChem BioAssay.
Activity calls are given as the source filed them. Unless noted, the rule behind the calls is not given here.

What was measured:
[1] = liver-stage malaria parasite load reduction – cell-based, known kinase inhibitor set, luminescence, hepatoma host viability (AID 624392); settings: Plasmodium liver stage in hepatoma cells, luciferase luminescence, concentration not given here; liver cell % of control: measured here: host liver cell viability; parasite % of control: stronger effect = lower value;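 note: infected cells incubated roughly two days before readout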
[2] = altered dexamethasone sensitivity, NF-kB reporter, cell-based, luciferase, IL-1B stimulus (AID 624486); settings: IL-1B + dexamethasone, luminescence; percent of negative control (+Dex): actives lie on both sides, concentration not given here; z-score: measured here: IL-1B alone, no Dex;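 for percent of negative control (+Dex): 100% = mean signal of vehicle control wells on the plate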
[3] = C. elegans survival during P. aeruginosa infection – whole organism (AID 651566);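 note: tested at 14 µM; sign flipped so higher z means a lower ratio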; settings: C. elegans killed by P. aeruginosa, survival ratio
[4] = pro-inflammatory signaling induction in mouse macrophages – cell-based, murine, luminescence (AID 652131); settings: murine macrophage pro-inflammatory reporter, stronger effect = higher value
[5] = molecular target: Cellular tumor antigen p53 (Homo sapiens) (UniProt P04637); experiment: GFP-p53 level modulators in HPV16+ cells – imaging, known kinase inhibitor set, EGFP/DsRed ratio (AID 1053116); settings: GFP-p53 stability, stronger effect = higher value; EGFP object count: measured here: GFP-p53 positive objects count;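 note: cells exposed to compounds for 24 h at 37 °C before reading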
Chain of Cellular tumor antigen p53 (Homo sapiens) (P04637 whole entry, looked up): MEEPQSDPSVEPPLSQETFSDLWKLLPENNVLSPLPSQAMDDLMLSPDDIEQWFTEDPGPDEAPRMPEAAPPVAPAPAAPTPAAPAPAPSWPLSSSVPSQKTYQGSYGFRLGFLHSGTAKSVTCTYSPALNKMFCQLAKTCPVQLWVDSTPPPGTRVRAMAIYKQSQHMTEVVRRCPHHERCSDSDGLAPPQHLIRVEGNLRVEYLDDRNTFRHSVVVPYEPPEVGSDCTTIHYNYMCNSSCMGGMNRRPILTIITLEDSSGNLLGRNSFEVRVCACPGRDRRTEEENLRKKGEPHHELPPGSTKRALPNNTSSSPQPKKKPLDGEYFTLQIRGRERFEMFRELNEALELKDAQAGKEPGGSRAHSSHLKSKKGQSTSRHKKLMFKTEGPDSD

[6] = inducers of IRF3 signaling, differentiated THP-1 – cell-based, PMA-stimulated THP-1, luminescence (AID 1053176); settings: PMA-differentiated THP-1, IRF3 reporter luminescence; stronger effect = higher value
[7] = MELAS cybrid and Rieske KO viability enhancers – cell-based, MELAS cybrids, Rieske KO mouse fibroblasts, CellTiter-Glo, primary screen (AID 1508586;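 active = mean z-score across replicates of 1.96 or higher in either the MELAS or the Rieske mutant cell line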;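 note: z relative to plate mean and SD of compound and empty wells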); settings: low glucose
[8] = MELAS cybrid survival, CellTiter-Glo 48 h, stronger effect = higher value
[9] = Rieske KO mouse fibroblast survival, CellTiter-Glo 72 h

SMILES | liver cell % of control [1] | parasite % of control [1] | percent of negative control (+Dex) [2] | z-score [2] | z-score [3] | z-score [4] | EGFP object count [5] | EGFP/DsRed ratio [5] | fraction signal [6] | z-score [7, 8] | z-score [7, 9]
Cc1ccc(O)cc1Nc1ccnc2ccc(S(C)(=O)=O)cc12 | 79.8% | 60.9% (inactive) | 60.5% (inactive) | -3.46 | 0.285 (inactive) | 0.671 (inactive) | 3 | 0.0595 (inactive) | -0.007 (inactive) | -0.116 | 3.87
Cc1ccc(C(=O)NC2CCCCC2)cc1-c1ccc(C(=O)NCC2CC2)cc1 | 103% | 134% (inactive) | 88.5% (inactive) | 0.05 | 1.71 (inactive) | 0.167 (inactive) | 5.5 | 0.116 (inactive) | -0.007 (inactive) | -0.861 (inactive) | 0.203
COc1cc(Nc2nccc(Nc3ccc4c(C)[nH]nc4c3)n2)cc(OC)c1OC | 142% | 247% (inactive) | 68% (inactive) | -1.93 | -0.535 (inactive) | 2.91 (inactive) | 2 | 0.0182 (inactive) | -0.01 (inactive) | -0.786 | 5.33
Nc1nccc(-c2c(-c3ccc(F)cc3)nn3cc(C(F)(F)F)ccc23)n1 | 111% | 130% (inactive) | 107% (inactive) | 1.32 | -0.745 (inactive) | -0.016 (inactive) | 5.5 | 0.148 (inactive) | -0.0075 (inactive) | -0.218 (inactive) | -0.148
O=C1Nc2ccccc2/C1=C1\CCc2cc(O)ccc21 | 77.7% | 108% (inactive) | 114% (inactive) | 1.81 | -1.72 (inactive) | 3.73 (inactive) | 8.5 | 0.108 (inactive) | -0.013 (inactive) | -0.0823 (inactive) | -0.0427
NS(=O)(=O)c1cccc(-c2ccc3c(NC(=O)C4CC4)n[nH]c3c2)c1 | 97.5% | 241% (inactive) | 90.5% (inactive) | 0.225 | -0.22 (inactive) | -0.069 (inactive) | 4 | 0.0329 (inactive) | -0.0015 (inactive) | -0.0262 (inactive) | -0.475
CNC(=O)c1cc(-c2ccc(F)cc2)cc(-c2ccc(S(=O)(=O)N3CCCC3)cc2)c1N | 102% | 80.4% (inactive) | 92% (inactive) | -0.05 | 0.5 (inactive) | -0.377 (inactive) | 6.5 | 0.244 (inactive) | -0.007 (inactive) | -0.388 (inactive) | -0.623
CCc1nccc2c1nc(-c1nonc1N)n2CC | 89.7% | 130% (inactive) | 67% (inactive) | -2.37 | -0.475 (inactive) | -0.569 (inactive) | 2.5 | 0.0232 (inactive) | 0.005 (inactive) | 0.0182 (inactive) | -0.326
CS(=O)(=O)CCNCc1ccc(-c2ccc3ncnc(Nc4ccc(OCc5cccc(C(F)(F)F)c5)cc4)c3c2)o1 | 91.4% | 126% (inactive) | 85% (inactive) | -0.68 | -0.1 (inactive) | 0.289 (inactive) | 4.5 | 0.109 (inactive) | 0.018 (inactive) | 0.798 (inactive) | -0.393
COc1ccc(-c2cc(C3CNNC3c3ccccn3)ccn2)cc1 (stereo not drawn) | 171% | 92.3% (inactive) | 104% (inactive) | 1.42 | -0.77 (inactive) | 2.73 (inactive) | 3.5 | 0.0398 (inactive) | -0.0055 (inactive) | -0.36 (inactive) | -0.107
OCCCNc1nccc(-c2c(-c3ccc(F)cc3)nn3cc(C(F)(F)F)ccc23)n1 | 124% | 77.5% (inactive) | 106% (inactive) | 1.02 | 0.765 (inactive) | 0.66 (inactive) | 2 | 0.0239 (inactive) | -0.0065 (inactive) | -0.607 (inactive) | 0.0984
COc1ccc2cc(-c3c(-c4ccncc4)nc(-c4ccc(S(C)(=O)=O)cc4C)n3C)ccc2c1 | 118% | 101% (inactive) | 99% (inactive) | 0.22 | 1.57 (inactive) | -0.298 (inactive) | 1.5 | 0.0486 (inactive) | 0.0025 (inactive) | -0.409 (inactive) | -0.281
COc1cc2ncnc(Nc3ccc(C)c(O)c3)c2cc1OC | 56.5% | 110% (inactive) | 65.5% (inactive) | -2.25 | 0.58 (inactive) | 2.59 (inactive) | 6 | 0.129 (inactive) | 0.0075 (inactive) | 1.32 (inactive) | -0.31
C[C@@H](Oc1cc(-n2cnc3ccc(OCC4CCN(C)CC4)cc32)sc1C(N)=O)c1ccccc1C(F)(F)F | 80.7% | 130% (inactive) | 98.5% (inactive) | -0.76 | -1.17 (inactive) | -2 (inactive) | 12 | 0.346 (inactive) | -0.0025 (inactive) | 0.571 (inactive) | 0.279
NC(=O)c1ccc(Oc2nccc(-c3c(-c4ccc(F)cc4)ncn3C3CCNCC3)n2)cc1 | 89.2% | 144% (inactive) | 96% (inactive) | 0.125 | 0.14 (inactive) | 0.154 (inactive) | 8.5 | 0.173 (inactive) | -0.008 (inactive) | 0.243 (inactive) | -0.477
CCn1c(-c2nonc2N)nc2c(C#CC(C)(C)O)ncc(OC[C@@H]3CCCN3)c21 | 81.5% | 41.7% (inactive) | 104% (inactive) | -0.32 | -0.14 (inactive) | 5.3 (inactive) | 11.5 | 0.291 (inactive) | 0.0025 (inactive) | -0.59 (inactive) | -0.205
CCc1nn2ncccc2c1-c1ccnc(NC2CC2)n1 | 131% | 61.2% (inactive) | 102% (inactive) | -0.225 | 0.555 (inactive) | -0.174 (inactive) | 3.5 | 0.117 (inactive) | 0.007 (inactive) | -0.448 (inactive) | -0.208
CC(C)COC(=O)c1ccc2[nH]c(O)c(C=Nc3ccc(S(N)(=O)=O)cc3)c2c1 | 61% | 105% (inactive) | 108% (inactive) | 0.975 | 0.47 (inactive) | -1.9 (inactive) | 3.5 | 0.0968 (inactive) | -0.013 (inactive) | -0.896 (inactive) | 0.112
CCS(=O)(=O)c1ccc(OC)c(Nc2nccc(N(C)c3ccc4c(C)[nH]nc4c3)n2)c1 | 95.1% | 145% (inactive) | 92% (inactive) | -0.36 | -0.175 (inactive) | 2.99 (inactive) | 2.5 | 0.0751 (inactive) | -0.01 (inactive) | 1.33 (inactive) | 0.00494
CS(=O)(=O)CCNCc1nc(-c2ccc3ncnc(Nc4ccc(F)c(Cl)c4)c3c2)cs1 | 103% | 148% (inactive) | 70.5% (inactive) | -1.57 | 0.63 (inactive) | 2.24 (inactive) | 6.5 | 0.211 (inactive) | 0.002 (inactive) | 0.0696 (inactive) | -0.331
Nc1nc(-c2cccc(Cl)c2)c(-c2ccc3ncccc3n2)s1 | 156% | 115% (inactive) | 103% (inactive) | 0.42 | -1.02 (inactive) | -0.477 (inactive) | 2.5 | 0.0471 (inactive) | -0.0045 (inactive) | 0.115 (inactive) | -0.0691
FC(F)(F)c1cccc(-c2nn3ncccc3c2-c2ccnc(Nc3ccc4c(c3)OCCO4)n2)c1 | 147% | 22.4% (inactive) | 90.5% (inactive) | 0.13 | -0.325 (inactive) | -0.458 (inactive) | 5.5 | 0.171 (inactive) | 0.007 (inactive) | -0.0141 (inactive) | -0.445
NC(=O)c1cc(-c2ccncc2)cc(-c2ccccc2)c1N | 95.8% | 55.5% (inactive) | 52% (inactive) | -4.61 | -0.845 (inactive) | -1.14 (inactive) | 2.5 | 0.104 (inactive) | 0.0085 (inactive) | -0.817 (inactive) | -0.475
Cc1nnc(-c2cccc(-c3ccc(C(=O)NCC4CC4)cc3)c2)o1 | 102% | 99.2% (inactive) | 89.5% (inactive) | -0.24 | 0.175 (inactive) | -0.114 (inactive) | 4 | 0.0445 (inactive) | -0.01 (inactive) | 0.518 (inactive) | 0.121
CCn1c(-c2nonc2N)nc2ccncc21 | 99.1% | 98.3% (inactive) | 93.5% (inactive) | -0.26 | -0.61 (inactive) | -0.193 (inactive) | 4 | 0.405 (inactive) | -0.004 (inactive) | -0.197 (inactive) | -0.472
CCCN1CCC=C(c2ccc(Nc3nc(Nc4ccccc4C(N)=O)c4cc[nH]c4n3)c(C)c2)C1 | 86.8% | 580% (inactive) | 88% (inactive) | -0.67 | 0.47 (inactive) | -1.61 (inactive) | 4 | 0.193 (inactive) | 0 (inactive) | -0.329 (inactive) | 0.0526
CN1CCN(Cc2ccc(-c3cc4ncnc(Nc5ccc(OCc6cccc(F)c6)c(Cl)c5)c4s3)o2)CC1 | 69.8% | 97% (inactive) | 86.5% (inactive) | -0.395 | 0.455 (inactive) | -0.527 (inactive) | 11.5 | 0.213 (inactive) | 0.006 (inactive) | 0.235 (inactive) | -0.538
COc1cccc(COc2cc(-n3cnc4ccccc43)sc2C(N)=O)c1 | 95% | 99.6% (inactive) | 87% (inactive) | -0.845 | 1.31 (inactive) | -0.593 (inactive) | 4 | 0.0452 (inactive) | -0.006 (inactive) | -0.15 (inactive) | 0.0931
